Source: publication PMC7862700, “An all-to-all approach to the identification of sequence-specific readers for epigenetic DNA modifications on cytosine”

What was measured:
Test in all cases: DAPPL (digital affinity profiling via proximity ligation, sequencing); 10 mM Tris-HCl pH 7.5, 50 mM NaCl, 1 mM DTT, 4% glycerol, room temperature, 30 min; GST-TFs on glutathione beads, 16-mer random dsDNA library, 0.1% formaldehyde crosslink after washing; high values mean tight binding
Conditions in all cases: protein: recombinant; tags: N-terminal GST; dsDNA, one strand shown
FLI1 = target: T1, FLI1 (Homo sapiens, UniProt Q01543 1-452)
T1 sequence: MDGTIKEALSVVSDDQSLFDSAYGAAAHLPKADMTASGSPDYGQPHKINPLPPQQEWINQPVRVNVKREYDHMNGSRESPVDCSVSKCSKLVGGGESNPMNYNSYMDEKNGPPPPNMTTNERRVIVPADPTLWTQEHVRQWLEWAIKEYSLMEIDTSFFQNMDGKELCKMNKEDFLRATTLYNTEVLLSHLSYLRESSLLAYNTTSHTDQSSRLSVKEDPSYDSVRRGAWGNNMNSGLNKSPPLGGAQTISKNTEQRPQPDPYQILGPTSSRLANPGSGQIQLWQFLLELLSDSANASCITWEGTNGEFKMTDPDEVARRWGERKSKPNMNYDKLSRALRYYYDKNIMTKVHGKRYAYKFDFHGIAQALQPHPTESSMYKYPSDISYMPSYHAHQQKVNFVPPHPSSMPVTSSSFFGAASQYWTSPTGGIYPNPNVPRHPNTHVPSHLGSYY
Outline: (§1)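 Each value of binding signal is a hexamer's read frequency for a factor divided by the same hexamer's frequency in the tag-only sample. Barcoded, bead-captured GST fusions of human transcription factors made in yeast were pooled with that sample and incubated with 200 nmole of a random double-stranded 16-mer DNA library in Tris/NaCl/DTT/glycerol buffer at room temperature for 30 min. Washing, 0.1% formaldehyde crosslinking, proximity ligation, PCR and Illumina NextSeq500 sequencing followed.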

ELK1 = target: T2, ELK1 (Homo sapiens, UniProt P19419 1-428)
T2 sequence: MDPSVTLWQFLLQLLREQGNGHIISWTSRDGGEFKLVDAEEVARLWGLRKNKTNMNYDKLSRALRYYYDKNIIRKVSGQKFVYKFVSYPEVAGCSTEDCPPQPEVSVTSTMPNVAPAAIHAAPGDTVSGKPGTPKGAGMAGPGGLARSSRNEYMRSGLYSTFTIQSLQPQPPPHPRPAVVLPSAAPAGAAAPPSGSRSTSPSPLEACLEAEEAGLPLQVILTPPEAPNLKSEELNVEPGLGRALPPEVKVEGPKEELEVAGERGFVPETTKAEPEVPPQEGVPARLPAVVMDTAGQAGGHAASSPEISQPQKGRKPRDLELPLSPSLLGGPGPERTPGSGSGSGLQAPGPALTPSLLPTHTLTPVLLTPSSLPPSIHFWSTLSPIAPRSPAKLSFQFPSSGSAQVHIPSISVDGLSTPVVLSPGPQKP
Outline: as §1

GABPA = target: T3, GABPA (Homo sapiens, UniProt Q06546 1-454)
T3 sequence: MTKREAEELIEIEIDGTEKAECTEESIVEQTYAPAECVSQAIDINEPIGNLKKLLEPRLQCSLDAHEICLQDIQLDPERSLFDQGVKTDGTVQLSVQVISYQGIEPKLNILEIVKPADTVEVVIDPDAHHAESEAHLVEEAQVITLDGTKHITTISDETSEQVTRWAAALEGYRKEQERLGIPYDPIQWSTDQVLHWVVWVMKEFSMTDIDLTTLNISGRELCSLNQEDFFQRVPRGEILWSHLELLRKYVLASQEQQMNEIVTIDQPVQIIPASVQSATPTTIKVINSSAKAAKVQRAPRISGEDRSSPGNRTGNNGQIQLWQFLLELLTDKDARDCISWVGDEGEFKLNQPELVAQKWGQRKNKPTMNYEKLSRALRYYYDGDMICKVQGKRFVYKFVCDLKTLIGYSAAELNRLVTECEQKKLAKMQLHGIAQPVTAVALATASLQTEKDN
Outline: as §1

ERG = target: T4, ERG (Homo sapiens, UniProt P11308 1-479)
T4 sequence: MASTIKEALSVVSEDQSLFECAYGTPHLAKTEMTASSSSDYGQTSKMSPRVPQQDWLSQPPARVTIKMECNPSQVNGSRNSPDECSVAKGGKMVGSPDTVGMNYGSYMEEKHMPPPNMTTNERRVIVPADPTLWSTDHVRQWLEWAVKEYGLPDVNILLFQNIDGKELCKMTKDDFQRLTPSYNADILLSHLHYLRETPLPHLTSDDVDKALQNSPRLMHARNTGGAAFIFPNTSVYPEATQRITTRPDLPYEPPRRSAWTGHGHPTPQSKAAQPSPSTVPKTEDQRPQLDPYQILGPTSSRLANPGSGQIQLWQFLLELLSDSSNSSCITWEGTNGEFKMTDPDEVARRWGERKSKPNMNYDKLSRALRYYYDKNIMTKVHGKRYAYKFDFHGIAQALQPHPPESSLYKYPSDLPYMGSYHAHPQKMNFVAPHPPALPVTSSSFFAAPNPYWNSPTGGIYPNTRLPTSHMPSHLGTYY
Outline: as §1

ELF1 = ELF1 (Homo sapiens, UniProt P32519 1-619)
Outline: as §1

EHF = target: T5, EHF (Homo sapiens, UniProt Q9NZC4 1-300)
T5 sequence: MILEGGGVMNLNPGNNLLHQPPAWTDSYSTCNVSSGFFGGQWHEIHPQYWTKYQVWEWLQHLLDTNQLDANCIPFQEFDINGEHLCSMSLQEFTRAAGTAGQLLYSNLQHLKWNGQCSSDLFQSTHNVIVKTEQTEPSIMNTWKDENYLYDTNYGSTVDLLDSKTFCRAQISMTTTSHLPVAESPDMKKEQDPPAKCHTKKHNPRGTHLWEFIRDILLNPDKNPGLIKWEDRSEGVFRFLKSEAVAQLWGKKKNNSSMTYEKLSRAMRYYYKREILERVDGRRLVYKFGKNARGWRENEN
Outline: as §1

SPI1 = SPI1 (Homo sapiens, UniProt P17947 1-270)
Outline: as §1

SPIB = SPIB (Homo sapiens, UniProt Q01892 1-262)
Outline: as §1

ELK3 = target: T6, ELK3 (Homo sapiens, UniProt P41970 1-407)
T6 sequence: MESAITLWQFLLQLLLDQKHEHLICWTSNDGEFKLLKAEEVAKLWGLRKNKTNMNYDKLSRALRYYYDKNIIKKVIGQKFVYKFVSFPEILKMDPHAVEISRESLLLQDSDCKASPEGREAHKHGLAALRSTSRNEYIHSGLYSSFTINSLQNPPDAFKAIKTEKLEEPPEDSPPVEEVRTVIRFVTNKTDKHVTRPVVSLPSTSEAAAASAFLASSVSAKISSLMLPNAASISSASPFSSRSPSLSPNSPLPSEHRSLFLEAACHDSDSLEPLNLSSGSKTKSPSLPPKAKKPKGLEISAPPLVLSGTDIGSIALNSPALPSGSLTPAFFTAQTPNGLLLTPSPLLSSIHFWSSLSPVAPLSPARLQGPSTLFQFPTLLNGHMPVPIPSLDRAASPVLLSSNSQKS
Outline: as §1

FEV = target: T7, FEV (Homo sapiens, UniProt Q99581 1-238)
T7 sequence: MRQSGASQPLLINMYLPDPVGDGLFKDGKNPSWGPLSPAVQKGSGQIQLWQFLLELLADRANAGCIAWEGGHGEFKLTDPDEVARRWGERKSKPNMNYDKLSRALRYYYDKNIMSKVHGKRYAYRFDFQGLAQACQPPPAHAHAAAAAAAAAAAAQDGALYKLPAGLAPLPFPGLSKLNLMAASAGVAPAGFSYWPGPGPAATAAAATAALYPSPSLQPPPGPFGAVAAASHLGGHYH
Outline: as §1

ETV5 = ETV5 (Homo sapiens, UniProt P41161 1-510)
Outline: as §1

SPIC = target: T8, SPIC (Homo sapiens, UniProt Q8N5J4 1-248)
T8 sequence: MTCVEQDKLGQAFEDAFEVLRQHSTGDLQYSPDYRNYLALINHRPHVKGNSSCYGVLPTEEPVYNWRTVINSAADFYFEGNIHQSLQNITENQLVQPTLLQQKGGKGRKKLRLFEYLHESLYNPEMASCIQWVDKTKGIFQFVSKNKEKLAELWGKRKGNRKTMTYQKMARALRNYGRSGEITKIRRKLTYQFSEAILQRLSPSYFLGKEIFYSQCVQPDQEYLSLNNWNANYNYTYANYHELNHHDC
Outline: as §1

ELF4 = ELF4 (Homo sapiens, UniProt Q99607 1-663)
Outline: as §1

ELK4 = target: T9, ELK4 (Homo sapiens, UniProt P28324-2 1-405)
T9 sequence: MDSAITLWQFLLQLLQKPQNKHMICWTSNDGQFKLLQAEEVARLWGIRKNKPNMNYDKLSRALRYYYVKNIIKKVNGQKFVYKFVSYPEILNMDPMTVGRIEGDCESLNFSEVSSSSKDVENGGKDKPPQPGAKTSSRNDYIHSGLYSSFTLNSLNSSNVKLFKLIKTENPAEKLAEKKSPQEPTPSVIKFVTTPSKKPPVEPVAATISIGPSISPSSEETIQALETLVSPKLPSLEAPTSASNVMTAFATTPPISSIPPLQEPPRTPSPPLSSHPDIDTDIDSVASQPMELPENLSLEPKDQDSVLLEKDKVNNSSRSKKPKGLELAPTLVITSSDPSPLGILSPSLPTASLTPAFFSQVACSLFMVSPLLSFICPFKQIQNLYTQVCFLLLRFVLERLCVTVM
Outline: as §1

ETV2 = target: T10, ETV2 (Homo sapiens, UniProt O00321 1-342)
T10 sequence: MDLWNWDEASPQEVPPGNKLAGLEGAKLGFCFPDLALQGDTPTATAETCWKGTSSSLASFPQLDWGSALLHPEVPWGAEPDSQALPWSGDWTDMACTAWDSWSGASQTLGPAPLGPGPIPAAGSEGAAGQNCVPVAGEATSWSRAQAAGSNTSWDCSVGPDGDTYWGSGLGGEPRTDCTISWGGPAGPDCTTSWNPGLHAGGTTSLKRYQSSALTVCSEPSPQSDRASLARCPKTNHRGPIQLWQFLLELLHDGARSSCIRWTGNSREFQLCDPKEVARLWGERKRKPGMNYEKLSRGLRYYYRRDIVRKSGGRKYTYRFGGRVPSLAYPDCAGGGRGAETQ
Outline: as §1

ELF3 = target: T11, ELF3 (Homo sapiens, UniProt P78545 1-371)
T11 sequence: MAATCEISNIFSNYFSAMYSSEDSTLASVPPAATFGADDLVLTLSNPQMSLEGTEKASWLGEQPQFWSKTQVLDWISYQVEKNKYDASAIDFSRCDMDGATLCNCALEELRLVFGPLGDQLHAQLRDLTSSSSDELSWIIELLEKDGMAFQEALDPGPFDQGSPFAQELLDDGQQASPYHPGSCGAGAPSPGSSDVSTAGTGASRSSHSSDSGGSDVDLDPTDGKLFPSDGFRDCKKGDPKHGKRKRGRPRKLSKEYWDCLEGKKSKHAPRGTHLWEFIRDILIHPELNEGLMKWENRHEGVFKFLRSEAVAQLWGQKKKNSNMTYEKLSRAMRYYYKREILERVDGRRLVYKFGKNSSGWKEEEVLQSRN
Outline: as §1

ETV1 = ETV1 (Homo sapiens, UniProt P50549 1-477)
Outline: as §1

ELF4, sequence (Q99607 whole entry): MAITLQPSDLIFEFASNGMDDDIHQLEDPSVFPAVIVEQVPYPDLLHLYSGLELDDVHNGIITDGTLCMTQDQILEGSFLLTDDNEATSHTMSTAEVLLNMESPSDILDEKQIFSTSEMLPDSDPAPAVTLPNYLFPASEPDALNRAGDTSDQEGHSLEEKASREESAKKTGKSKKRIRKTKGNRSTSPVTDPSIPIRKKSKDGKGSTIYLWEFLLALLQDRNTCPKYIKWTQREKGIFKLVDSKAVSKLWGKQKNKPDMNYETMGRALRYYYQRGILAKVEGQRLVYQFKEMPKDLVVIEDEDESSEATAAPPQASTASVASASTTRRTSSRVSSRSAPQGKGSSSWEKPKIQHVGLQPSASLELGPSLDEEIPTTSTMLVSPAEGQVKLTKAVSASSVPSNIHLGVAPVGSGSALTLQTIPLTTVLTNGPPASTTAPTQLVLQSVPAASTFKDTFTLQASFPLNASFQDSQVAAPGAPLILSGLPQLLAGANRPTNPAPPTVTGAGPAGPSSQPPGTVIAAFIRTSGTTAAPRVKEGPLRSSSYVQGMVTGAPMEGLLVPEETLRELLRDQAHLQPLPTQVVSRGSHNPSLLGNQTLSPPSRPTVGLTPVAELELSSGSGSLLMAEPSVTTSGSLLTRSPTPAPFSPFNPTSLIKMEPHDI
ELF1, sequence (P32519 whole entry): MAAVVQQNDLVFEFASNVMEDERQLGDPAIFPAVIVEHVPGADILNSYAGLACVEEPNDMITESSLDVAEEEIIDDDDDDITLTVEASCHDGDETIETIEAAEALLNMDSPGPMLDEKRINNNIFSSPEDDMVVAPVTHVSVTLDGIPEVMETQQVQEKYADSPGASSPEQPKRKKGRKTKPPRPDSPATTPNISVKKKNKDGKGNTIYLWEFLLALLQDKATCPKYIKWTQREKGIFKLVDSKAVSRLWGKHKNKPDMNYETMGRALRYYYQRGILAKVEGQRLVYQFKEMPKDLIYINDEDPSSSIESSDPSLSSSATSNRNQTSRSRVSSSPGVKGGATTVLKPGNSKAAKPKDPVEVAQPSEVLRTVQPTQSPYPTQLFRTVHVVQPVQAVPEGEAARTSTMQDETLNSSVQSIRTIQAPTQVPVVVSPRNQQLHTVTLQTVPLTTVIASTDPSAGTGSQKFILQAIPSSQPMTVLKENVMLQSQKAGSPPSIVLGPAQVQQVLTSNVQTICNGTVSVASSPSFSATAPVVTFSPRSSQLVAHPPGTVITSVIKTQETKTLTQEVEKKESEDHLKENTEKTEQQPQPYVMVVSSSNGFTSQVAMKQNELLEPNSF
ETV5, sequence (P41161 whole entry): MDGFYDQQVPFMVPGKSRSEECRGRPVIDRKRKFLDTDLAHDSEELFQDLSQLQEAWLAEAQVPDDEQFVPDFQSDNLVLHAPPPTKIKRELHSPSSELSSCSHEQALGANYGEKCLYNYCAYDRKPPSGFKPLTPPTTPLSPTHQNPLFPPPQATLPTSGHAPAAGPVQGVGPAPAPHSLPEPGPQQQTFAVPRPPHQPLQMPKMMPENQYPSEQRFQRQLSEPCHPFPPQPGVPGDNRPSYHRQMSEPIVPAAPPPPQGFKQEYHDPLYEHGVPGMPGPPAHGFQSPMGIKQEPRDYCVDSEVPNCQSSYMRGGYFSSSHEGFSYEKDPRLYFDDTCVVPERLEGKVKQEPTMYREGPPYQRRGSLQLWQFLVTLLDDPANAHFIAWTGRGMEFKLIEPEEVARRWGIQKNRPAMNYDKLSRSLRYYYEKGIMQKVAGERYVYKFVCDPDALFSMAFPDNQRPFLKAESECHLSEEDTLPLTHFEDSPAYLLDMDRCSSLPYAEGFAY
SPIB, sequence (Q01892 whole entry): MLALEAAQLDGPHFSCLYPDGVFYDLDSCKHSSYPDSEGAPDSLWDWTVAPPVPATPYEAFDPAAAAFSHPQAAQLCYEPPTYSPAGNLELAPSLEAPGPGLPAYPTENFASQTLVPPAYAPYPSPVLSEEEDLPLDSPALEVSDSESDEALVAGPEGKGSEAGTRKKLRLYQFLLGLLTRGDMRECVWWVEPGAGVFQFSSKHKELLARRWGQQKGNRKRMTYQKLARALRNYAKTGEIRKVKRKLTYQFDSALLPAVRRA
ETV1, sequence (P50549 whole entry): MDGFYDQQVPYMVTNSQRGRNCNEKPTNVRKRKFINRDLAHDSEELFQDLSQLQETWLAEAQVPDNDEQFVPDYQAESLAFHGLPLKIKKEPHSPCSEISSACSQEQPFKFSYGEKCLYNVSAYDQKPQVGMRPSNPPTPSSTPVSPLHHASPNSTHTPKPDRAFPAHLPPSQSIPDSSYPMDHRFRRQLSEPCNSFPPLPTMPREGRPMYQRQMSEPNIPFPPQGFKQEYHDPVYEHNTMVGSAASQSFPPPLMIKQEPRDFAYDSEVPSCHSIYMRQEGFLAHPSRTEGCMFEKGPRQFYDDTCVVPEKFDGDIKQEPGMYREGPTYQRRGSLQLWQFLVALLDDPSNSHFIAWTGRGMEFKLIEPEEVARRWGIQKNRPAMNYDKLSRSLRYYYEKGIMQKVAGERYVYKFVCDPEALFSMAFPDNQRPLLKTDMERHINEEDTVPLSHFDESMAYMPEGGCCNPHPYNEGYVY

| Sequence | binding signal (FLI1) | binding signal (ELK1) | binding signal (GABPA) | binding signal (ERG) | binding signal (ELF1) | binding signal (EHF) | binding signal (SPI1) | binding signal (SPIB) | binding signal (ELK3) | binding signal (FEV) | binding signal (ETV5) | binding signal (SPIC) | binding signal (ELF4) | binding signal (ELK4) | binding signal (ETV2) | binding signal (ELF3) | binding signal (ETV1) |
| --- | --- | --- | --- | --- | --- | --- | --- | --- | --- | --- | --- | --- | --- | --- | --- | --- | --- |
| GTTGCA | 1.25 fold enrichment (6-mer frequency, TF over GST control) | 1.15 fold enrichment (6-mer frequency, TF over GST control) | 1.16 fold enrichment (6-mer frequency, TF over GST control) | 1.01 fold enrichment (6-mer frequency, TF over GST control) | 1.14 fold enrichment (6-mer frequency, TF over GST control) | 1.2 fold enrichment (6-mer frequency, TF over GST control) | 1.15 fold enrichment (6-mer frequency, TF over GST control) | 1.1 fold enrichment (6-mer frequency, TF over GST control) | 1.25 fold enrichment (6-mer frequency, TF over GST control) | 1.11 fold enrichment (6-mer frequency, TF over GST control) | 1.16 fold enrichment (6-mer frequency, TF over GST control) | 1.11 fold enrichment (6-mer frequency, TF over GST control) | 1.15 fold enrichment (6-mer frequency, TF over GST control) | 1.06 fold enrichment (6-mer frequency, TF over GST control) | 1.06 fold enrichment (6-mer frequency, TF over GST control) | 1.1 fold enrichment (6-mer frequency, TF over GST control) | 1.19 fold enrichment (6-mer frequency, TF over GST control) |
| CTGCAC | 1.2 fold enrichment (6-mer frequency, TF over GST control) | 1.29 fold enrichment (6-mer frequency, TF over GST control) | 1.12 fold enrichment (6-mer frequency, TF over GST control) | 1.13 fold enrichment (6-mer frequency, TF over GST control) | 1.21 fold enrichment (6-mer frequency, TF over GST control) | 1.3 fold enrichment (6-mer frequency, TF over GST control) | 1.19 fold enrichment (6-mer frequency, TF over GST control) | 1.15 fold enrichment (6-mer frequency, TF over GST control) | 1.12 fold enrichment (6-mer frequency, TF over GST control) | 1.22 fold enrichment (6-mer frequency, TF over GST control) | 1.17 fold enrichment (6-mer frequency, TF over GST control) | 1.32 fold enrichment (6-mer frequency, TF over GST control) | 1.2 fold enrichment (6-mer frequency, TF over GST control) | 1.29 fold enrichment (6-mer frequency, TF over GST control) | 1.24 fold enrichment (6-mer frequency, TF over GST control) | 1.31 fold enrichment (6-mer frequency, TF over GST control) | 1.13 fold enrichment (6-mer frequency, TF over GST control) |
| ACTACA | 1.32 fold enrichment (6-mer frequency, TF over GST control) | 1.21 fold enrichment (6-mer frequency, TF over GST control) | 1.32 fold enrichment (6-mer frequency, TF over GST control) | 1.16 fold enrichment (6-mer frequency, TF over GST control) | 1.19 fold enrichment (6-mer frequency, TF over GST control) | 1.15 fold enrichment (6-mer frequency, TF over GST control) | 1.13 fold enrichment (6-mer frequency, TF over GST control) | 1.28 fold enrichment (6-mer frequency, TF over GST control) | 1.11 fold enrichment (6-mer frequency, TF over GST control) | 1.17 fold enrichment (6-mer frequency, TF over GST control) | 1.24 fold enrichment (6-mer frequency, TF over GST control) | 1.06 fold enrichment (6-mer frequency, TF over GST control) | 1.16 fold enrichment (6-mer frequency, TF over GST control) | 1.07 fold enrichment (6-mer frequency, TF over GST control) | 1.11 fold enrichment (6-mer frequency, TF over GST control) | 1.04 fold enrichment (6-mer frequency, TF over GST control) | 1.22 fold enrichment (6-mer frequency, TF over GST control) |
